Assay results published in PubChem BioAssay (NCATS).
Records with an inconclusive call do not appear. Activity calls are given as the source filed them. Calls come from the whole dose curve; as a rule, active = well fitted cell-killing curve with a large enough effect; inconclusive = small, poorly fitted or top-dose-only effect, or effect the other way; inactive = flat fitted curve, though single readings scatter.

Key:
Experiment in all cases: Primary qHTS to identify gynecologic anti-cancer compounds using libraries of approved drugs and bioactive compounds (AID 1345084); note: nearly all actives have a fitted effect of over 55% in size
CAOV3 = settings: Gynecologic cancer cell panel viability, ATPlite luminescence, 48 h; series mostly up to 57.5 µM
Outline: (§1)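 Measured: luminescence after ATPlite addition (15 min, RT). Exposure: 48 h, 37 C, 5% CO2.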

CASKI = settings: Gynecologic cancer cell panel viability, ATPlite luminescence, 48 h; series mostly up to 57.5 µM
Outline: as §1

Es-2 = settings: Gynecologic cancer cell panel viability, ATPlite luminescence, 48 h; series mostly up to 57.5 µM
Outline: as §1

HeLa = settings: Gynecologic cancer cell panel viability, ATPlite luminescence, 48 h; series mostly up to 57.5 µM
Outline: as §1

Hek293T = settings: Gynecologic cancer cell panel viability, ATPlite luminescence, 48 h, control line for the selectivity index; series mostly up to 57.5 µM
Outline: as §1

JEG-3 = settings: Gynecologic cancer cell panel viability, ATPlite luminescence, 48 h; series mostly up to 57.5 µM
Outline: as §1

OV90 = settings: Gynecologic cancer cell panel viability, ATPlite luminescence, 48 h; series mostly up to 57.5 µM
Outline: as §1

PA-1 = settings: Gynecologic cancer cell panel viability, ATPlite luminescence, 48 h; series mostly up to 57.5 µM
Outline: as §1

SKOV3 = settings: Gynecologic cancer cell panel viability, ATPlite luminescence, 48 h; series mostly up to 57.5 µM
Outline: as §1

Tov-21-G = settings: Gynecologic cancer cell panel viability, ATPlite luminescence, 48 h; series mostly up to 57.5 µM
Outline: as §1

Tov112D = settings: Gynecologic cancer cell panel viability, ATPlite luminescence, 48 h; series mostly up to 57.5 µM
Outline: as §1
% is set by controls: 0 for no effect and ±100 for the full control effect.

C[C@@H]1C[C@H](O)/C=C/[C@H](O)[C@@H](O)CC(=O)O1
inactive: Potency (CAOV3) | Potency (CASKI) | Potency (Es-2) | Potency (HeLa) | Potency (Hek293T) | Potency (JEG-3) | Potency (OV90) | Potency (PA-1) | Potency (SKOV3) | Potency (Tov-21-G) | Potency (Tov112D)

COC(=O)[C@@]1(C)CC[C@]2(C(=O)O[C@@H]3O[C@H](CO)[C@@H](O)[C@H](O)[C@H]3O)CC[C@]3(C)C(=CCC4[C@@]5(C)CC[C@H](O[C@@H]6O[C@H](C(=O)O)[C@@H](O)[C@H](O)[C@H]6O)C(C)(C)C5CC[C@]43C)[C@@H]2C1 (some centres not stated)
inactive: activity change, negative = cytotoxicity (CAOV3) -1.21% [at 11.6 µM] | activity change, negative = cytotoxicity (CASKI) -4.58% [at 11.6 µM] | activity change, negative = cytotoxicity (Es-2) -0.312% [at 11.6 µM] | activity change, negative = cytotoxicity (HeLa) -10.5% [at 11.6 µM] | activity change, negative = cytotoxicity (Hek293T) -3.38% [at 11.6 µM] | activity change, negative = cytotoxicity (JEG-3) -1.5% [at 11.6 µM] | activity change, negative = cytotoxicity (OV90) -2.61% [at 11.6 µM] | activity change, negative = cytotoxicity (PA-1) -17.6% [at 11.6 µM] | activity change, negative = cytotoxicity (SKOV3) -12.6% [at 11.6 µM] | activity change, negative = cytotoxicity (Tov-21-G) 1.4% [at 11.6 µM] | activity change, negative = cytotoxicity (Tov112D) -8.48% [at 11.6 µM]

C[C@@H]1O[C@@H](O[C@H]2[C@H](OC(C#N)c3ccc(O)cc3)O[C@H](CO)[C@@H](O)[C@@H]2O)[C@H](O)[C@H](O)[C@H]1O (some centres not stated)
inactive: Potency (CAOV3) | Potency (CASKI) | Potency (Es-2) | Potency (HeLa) | Potency (Hek293T) | Potency (JEG-3) | Potency (OV90) | Potency (PA-1) | Potency (SKOV3) | Potency (Tov-21-G) | Potency (Tov112D)

O=C1Nc2ccc(O)cc2O[C@H]1O[C@@H]1O[C@H](CO)[C@@H](O)[C@H](O)[C@H]1O
inactive: Potency (CAOV3) | Potency (CASKI) | Potency (Es-2) | Potency (HeLa) | Potency (Hek293T) | Potency (JEG-3) | Potency (OV90) | Potency (PA-1) | Potency (SKOV3) | Potency (Tov-21-G) | Potency (Tov112D)

O=C(O[C@@H]1O[C@H](CO)[C@@H](O)[C@H](O)[C@H]1O)c1c(O)cc(O)cc1/C=C/c1ccccc1
inactive: Potency (CAOV3) | Potency (CASKI) | Potency (Es-2) | Potency (HeLa) | Potency (Hek293T) | Potency (JEG-3) | Potency (OV90) | Potency (PA-1) | Potency (SKOV3) | Potency (Tov-21-G) | Potency (Tov112D)

CO[C@@]12CC3[C@@H]([C@@H](O)[C@@H](OC(C)=O)C4[C@](C)(COC(C)=O)CCC[C@]34C)[C@@H](C)C1=CC(=O)O2 (some centres not stated)
inactive: Potency (CAOV3) | Potency (CASKI) | Potency (Es-2) | Potency (HeLa) | Potency (Hek293T) | Potency (JEG-3) | Potency (OV90) | Potency (PA-1) | Potency (SKOV3) | Potency (Tov-21-G) | Potency (Tov112D)

CC1=C2C=C(CO)C(CO)CCC2(C)CCC1=O (configuration not stated)
inactive: Potency (CAOV3) | Potency (CASKI) | Potency (Es-2) | Potency (HeLa) | Potency (Hek293T) | Potency (JEG-3) | Potency (OV90) | Potency (PA-1) | Potency (SKOV3) | Potency (Tov-21-G) | Potency (Tov112D)

C[C@]12CCC[C@](C)(C(=O)O)C1CCC13C=C(CO)C(CCC12)C3 (some centres not stated)
inactive: Potency (CAOV3) | Potency (CASKI) | Potency (Es-2) | Potency (HeLa) | Potency (Hek293T) | Potency (JEG-3) | Potency (OV90) | Potency (PA-1) | Potency (SKOV3) | Potency (Tov-21-G) | Potency (Tov112D)

CN(C)c1cccc(-c2c3c(=O)n(-c4ccccc4Cl)[nH]c3cc(=O)n2C)c1
inactive: Potency (CAOV3) | Potency (CASKI) | Potency (Es-2) | Potency (HeLa) | Potency (Hek293T) | Potency (JEG-3) | Potency (OV90) | Potency (PA-1) | Potency (SKOV3) | Potency (Tov-21-G) | Potency (Tov112D)

C/C=C/C=C/C=C/C(=O)O[C@@H]1[C@@H](OC)C2=C(C(=O)N(C(C)C(=O)O)C2)[C@@]2(C)CCCC(C)(C)[C@H]12 (some centres not stated)
inactive: Potency (CAOV3) | Potency (CASKI) | Potency (Es-2) | Potency (HeLa) | Potency (Hek293T) | Potency (JEG-3) | Potency (OV90) | Potency (PA-1) | Potency (SKOV3) | Potency (Tov-21-G) | Potency (Tov112D)

O=C(COc1ccc(Cl)cc1)NC1CCC(NC(=O)COc2ccc(Cl)cc2)CC1 (configuration not stated)
inactive: Potency (CAOV3) | Potency (CASKI) | Potency (Es-2) | Potency (HeLa) | Potency (Hek293T) | Potency (JEG-3) | Potency (OV90) | Potency (PA-1) | Potency (SKOV3) | Potency (Tov-21-G) | Potency (Tov112D)

O=C(/C=C/c1ccc(O)cc1)OCC1=C[C@@H](O)[C@@H]2C=CO[C@@H](O[C@@H]3O[C@H](CO)[C@@H](O)[C@H](O)[C@H]3O)[C@H]12
inactive: Potency (CAOV3) | Potency (CASKI) | Potency (Es-2) | Potency (HeLa) | Potency (Hek293T) | Potency (JEG-3) | Potency (OV90) | Potency (PA-1) | Potency (SKOV3) | Potency (Tov-21-G) | Potency (Tov112D)

CC1NC(=O)C(Cc2c[nH]c3ccccc23)NC1=O (configuration not stated)
inactive: Potency (CAOV3) | Potency (CASKI) | Potency (Es-2) | Potency (HeLa) | Potency (Hek293T) | Potency (JEG-3) | Potency (OV90) | Potency (PA-1) | Potency (SKOV3) | Potency (Tov-21-G) | Potency (Tov112D)

CC(C)(O)C1CC=C(C(=O)OCC2OC(Oc3c(O)cc(C(=O)O)cc3O)C(O)C(O)C2O)CC1 (configuration not stated)
inactive: Potency (CAOV3) | Potency (CASKI) | Potency (Es-2) | Potency (HeLa) | Potency (Hek293T) | Potency (JEG-3) | Potency (OV90) | Potency (PA-1) | Potency (SKOV3) | Potency (Tov-21-G) | Potency (Tov112D)

O=C(O)c1cc(O[C@@H]2O[C@H](CO[C@@H]3OC[C@@H](O)[C@H](O)[C@H]3O)[C@@H](O)[C@H](O)[C@H]2O)c2ccccc2c1O
inactive: Potency (CAOV3) | Potency (CASKI) | Potency (Es-2) | Potency (HeLa) | Potency (Hek293T) | Potency (JEG-3) | Potency (OV90) | Potency (PA-1) | Potency (SKOV3) | Potency (Tov-21-G) | Potency (Tov112D)

COC(=O)CC1(O)C(=O)Nc2ccccc21 (configuration not stated)
inactive: Potency (CAOV3) | Potency (CASKI) | Potency (Es-2) | Potency (HeLa) | Potency (Hek293T) | Potency (JEG-3) | Potency (OV90) | Potency (PA-1) | Potency (SKOV3) | Potency (Tov-21-G) | Potency (Tov112D)

CCC(NC(=O)CC(NC(=O)C(CO)NC(=O)C(CC)NC(=O)c1ccc[nH]1)c1ccccc1)C(=O)O (configuration not stated)
inactive: Potency (CAOV3) | Potency (CASKI) | Potency (Es-2) | Potency (HeLa) | Potency (Hek293T) | Potency (JEG-3) | Potency (OV90) | Potency (PA-1) | Potency (SKOV3) | Potency (Tov-21-G) | Potency (Tov112D)
